Bioassay records deposited in PubChem BioAssay by National Center for Advancing Translational Sciences (NCATS).
This is a sample that favours compounds with a hit; in the whole collection about 1.5% have one here.
NPSR antagonist: blocks cAMP signaling of the human neuropeptide S receptor; CHO-NPSR cells, cAMP TR-FRET, antagonist mode; Potency, µM (highest dose often 38.3 µM), for inactives: top-dose activity change, negative = inhibition, most hits filed as inhibitors; 1% of 220,000 active; Q6W5P4; also: % is scaled to controls: 0 for no effect and ±100 for the full control effect; nearly all actives have a fitted effect of over 50% in size
Target sequence (Q6W5P4 whole entry, looked up): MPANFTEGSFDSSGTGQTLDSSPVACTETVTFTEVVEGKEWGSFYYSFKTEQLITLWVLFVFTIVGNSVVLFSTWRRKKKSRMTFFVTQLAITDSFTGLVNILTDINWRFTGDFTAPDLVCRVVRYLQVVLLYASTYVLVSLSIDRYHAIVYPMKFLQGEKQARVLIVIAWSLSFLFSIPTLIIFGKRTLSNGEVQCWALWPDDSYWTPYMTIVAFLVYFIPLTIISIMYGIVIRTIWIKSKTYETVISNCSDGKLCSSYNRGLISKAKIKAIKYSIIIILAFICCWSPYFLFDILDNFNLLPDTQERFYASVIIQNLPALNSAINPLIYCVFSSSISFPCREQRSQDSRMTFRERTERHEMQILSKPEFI
HTT cytoprotect: Huntington cell model cytoprotection by ATP luminescence; Potency, µM (top dose mostly 56.4 µM), for inactives: cytoprotection (ATP increase), hits mostly activators; PC12 HTT-Q103 induced, cytoprotection, ATP luminescence, 40 h; 0.14% of 230,000 active; AID 1471; also: % of control where 0% means no effect; nearly all actives have a fitted effect of over 45% in size
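PC12 cells stably carrying ecdysone-inducible Htt exon 1 (Q103)–GFP were induced with 100 nM tebufenozide (final) alongside library compounds in a dose series. Cytoprotection was scored as retained ATP by ATPlite luminescence.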
Epigenetic derep: epigenetic control regulation, reporter derepression | murine LDR cells, GFP reporter derepression, 30 h | Potency, µM (top dose mostly 53.9 µM), inactives show at the highest dose GFP activation, usual class: activators | 0.2% of 280,000 active; also: % of control where 0% means no effect; nearly all actives have a fitted effect of over 60% in size
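Murine LDR cells bearing a silenced CMV-driven GFP reporter were exposed to compound for 30 h at 37 C. After PBS washes, GFP-positive cells (20-120 um objects) counted by laser-scanning microplate cytometry.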
HTT aggregate: mutant huntingtin aggregation inhibition; AID 1688; Potency, µM (series often up to 46.1 µM), for the others: at the highest dose activity change, negative = inhibition, actives largely listed as inhibitors; 1.1% of 220,000 active; PC12 HttQ103-GFP aggregates, Acumen cytometry, 40 h; also: % is scaled to controls: 0 for no effect and ±100 for the full control effect; nearly all actives have a fitted effect of over 60% in size
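Steps: seed 1500 PC12 HTTQ103-GFP cells/well; add tebufenozide, 100 nM final; add compound titration; add ATPLite reagent; quantify GFP aggregates by laser scanning cytometry.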
Lamin A splicing: changes lamin A minigene splicing in HeLa cells | HeLa LMNA splicing GFP/RFP minigene ratio, 48 h | Potency, µM (highest dose often 46.1 µM), without a hit: at the top dose ratio change, negative = inhibition, most hits filed as inhibitors | 0.01% of 200,000 active | AID 1487; active = well fitted inhibition curve with a large enough effect in the signal ratio, with a control signal flat, not every such curve was filed as active; inconclusive = small, poorly fitted or top-dose-only effect, or effect the other way, or a change in a side signal; the % refers to the signal ratio; also: % is scaled to controls: 0 for no effect and ±100 for the full control effect
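S3 HeLa cells stably expressing lamin A-EGFP splicing minigene plus DsRed2, 600 cells/well, 48 h compound exposure at 37C. Laser-scanning cytometry; analysed as GFP (500-530 nm)/RFP (575-640 nm) total intensity ratio; 0.5% DMSO vehicle.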
* marks the source's active call; other numbers are inactive results; [ ] = another dose, or the depositor's remark. Unless noted, calls follow the shape of the dose curve; as a rule, active = well fitted curve in the direction sought with a large enough effect; inconclusive = small, poorly fitted or top-dose-only effect, or another doubt; inactive = no such curve, though single readings can be large; an effect the other way counts as inactive or inconclusive. Potency is read from the fitted curve at half-maximal effect.

`NC(=O)c1ccc(OCC(O)CN2CC=C(c3ccc(F)cc3)CC2)cc1` (stereo not drawn) gave NPSR antagonist -4.2%[46.1 µM], Epigenetic derep -2.3% and Lamin A splicing inconclusive.
NC(N)=NN=C(/C=C/c1ccc([N+](=O)[O-])o1)/C=C/c1ccc([N+](=O)[O-])o1 was read as HTT cytoprotect -99.2% and HTT aggregate 10µM*.
NS(=O)(=O)c1ccc(N=Cc2c(O)n(C3CCCCC3)c(=O)n(C3CCCCC3)c2=O)cc1 was read as NPSR antagonist 10µM*, HTT cytoprotect 14.6%, Epigenetic derep 4.5%, HTT aggregate inconclusive and Lamin A splicing inconclusive.
For C=C1C(=O)O[C@H]2[C@H]1[C@H](OC(=O)CC(=O)O[C@@H]1C[C@@H](C)[C@@H]3C=CC(=O)[C@@]3(C)[C@H]3OC(=O)C(=C)[C@H]13)C[C@@H](C)[C@H]1C=CC(=O)[C@]12C the results were NPSR antagonist -18.4%, HTT cytoprotect 4.47µM*, Epigenetic derep -1.1% and HTT aggregate 21.0%[9.22 µM].
For Cc1cc([N+](=O)[O-])c2ccccc2[n+]1[O-] the results were NPSR antagonist 10µM*, HTT cytoprotect -63.6%[10 µM], Epigenetic derep -1.1% and HTT aggregate inconclusive.
Screening C=C1C(=O)O[C@@H]2C[C@@H](C)[C@@H]3C=CC(=O)[C@@]3(C)[C@@H](OC(=O)CC(=O)O[C@H]3[C@@H]4C(=C)C(=O)O[C@@H]4C[C@@H](C)[C@@H]4C=CC(=O)[C@]43C)[C@H]12 returned NPSR antagonist inconclusive, HTT cytoprotect -97.5%[10 µM], Epigenetic derep 11.3% and HTT aggregate 0.631µM*.
Screening COc1cc(CN2CCN(c3cc(C)ccc3C)CC2)ccc1O returned NPSR antagonist -7.0%[46.1 µM], HTT cytoprotect -161.3%[0.074 µM], Epigenetic derep 0.0%, HTT aggregate 10µM* and Lamin A splicing inconclusive.
`CCC(C(=O)O)C1CCC(C)C(C(C)C(O)C(C)C(=O)C(CC)C2OC3(C=CC(O)[C@@]4(CC[C@](C)(C5CC[C@@](O)(CC)C(C)O5)O4)O3)C(C)CC2C)O1` (stereo partly drawn) gave HTT cytoprotect -307.8%, Epigenetic derep 1.3%, HTT aggregate 1.41µM* and Lamin A splicing inconclusive.
`C[C@@H]1O[C@H](O[C@H]2C[C@@H](O)[C@]3(CO)[C@H]4[C@H](O)C[C@]5(C)[C@@H](C6=CC(=O)OC6)CC[C@@]5(O)[C@H]4CC[C@]3(O)C2)[C@@H](O)[C@H](O)[C@H]1O` gave HTT cytoprotect 1.2%.
For C=C(C)[C@H]1[C@H]2OC(=O)[C@@H]1[C@]1(O)C[C@H]3O[C@]34C(=O)O[C@H]2[C@]14C the results were HTT cytoprotect -3.3%.
`CNc1cc(Cl)c2nonc2c1[N+](=O)[O-]` gave NPSR antagonist 10µM*, HTT cytoprotect -147.1%, Epigenetic derep -4.8%, HTT aggregate 6.31µM* and Lamin A splicing inconclusive.
For Oc1cccc2cccnc12 the results were HTT cytoprotect inconclusive, Epigenetic derep 3.98µM*, HTT aggregate 9.4% and Lamin A splicing inconclusive.
CC1CCN(S(=O)(=O)c2ccc(NN=C(C#N)C#N)cc2)CC1 was read as NPSR antagonist 10µM*, HTT cytoprotect 13.9%, Epigenetic derep -1.1%, HTT aggregate 15.8µM* and Lamin A splicing -8.9%.
`CC1CCC/C=C/C2CC(O)CC2C(O)/C=C/C(=O)O1` (stereo not drawn) gave NPSR antagonist inconclusive, HTT cytoprotect -80.1%, Epigenetic derep 4.1%, HTT aggregate 1µM* and Lamin A splicing inconclusive.
Screening O=[N+]([O-])c1c(Cl)c(Cl)cc(Cl)c1Cl returned HTT cytoprotect -12.5%.
Cc1ccc(N2C(=O)NC(=O)/C(=C\C=C\c3ccco3)C2=O)cc1C was read as NPSR antagonist 12.6µM*, HTT cytoprotect 28.5%[0.074 µM], Epigenetic derep 0.9%, HTT aggregate 21.2% and Lamin A splicing inconclusive.
Screening N#CC(C#N)=NNc1ccc(S(N)(=O)=O)cc1 returned NPSR antagonist -24.5%, HTT cytoprotect 0.1%[10 µM], Epigenetic derep 0.0% and HTT aggregate -13.5%[9.22 µM].
O=C1NC(=O)N(c2ccc3c(c2)OCO3)C(=O)/C1=C/c1cccs1 was read as NPSR antagonist -23.4%, HTT cytoprotect -40.5%, Epigenetic derep 22.4µM* and HTT aggregate inconclusive.
For C=C1C(=O)O[C@H]2C[C@@H](C)[C@@H]3C=CC(=O)[C@@]3(C)C[C@H]12 the results were NPSR antagonist -27.2%, HTT cytoprotect 43.5%[10 µM], Epigenetic derep 3.1% and HTT aggregate inconclusive.
`Cc1ccccc1-n1c(/C=C/c2ccc(N(C)C)cc2)nc2ccccc2c1=O` gave Epigenetic derep 10µM*.
Screening N[C@H](Cn1oc(=O)[nH]c1=O)C(=O)O returned HTT cytoprotect -9.4%[1.9 µM].
For COc1cc2c(cc1OC)[C@]13CCN4CC5=CCO[C@@H]6CC(=O)N2[C@@H]1[C@H]6[C@@H]5C[C@H]43 the results were HTT cytoprotect 6.2%.
`Cc1ccccc1[N+](=O)[O-]` gave HTT cytoprotect -2.5%.
For Oc1ccc([C@H](O)[C@@H]2CCCCN2)cc1O the results were HTT cytoprotect -13.2%[10 µM].
For [Cl-].[Cl-].[Hg+2] the results were HTT cytoprotect -74.7%, HTT aggregate 3.98µM* and Lamin A splicing inconclusive.
Screening CC(C)(C)[C@@]1(O)C[C@@H]2OC(=O)C[C@@]23C(=O)O[C@H]2OC(=O)[C@@H](O)[C@]231 returned HTT cytoprotect -13.7%.
`C[C@H]1CCC/C=C/C2C[C@H](O)CC2[C@H](O)/C=C/C(=O)O1` (stereo partly drawn) gave NPSR antagonist 2.6%, Epigenetic derep 3.2%, HTT aggregate 2.82µM* and Lamin A splicing inconclusive.
For CCN(CC)c1ccc(CN2CC=C(c3ccc(F)cc3)CC2)cc1 the results were NPSR antagonist 10µM*, HTT cytoprotect 5.3%, Epigenetic derep -2.1%, HTT aggregate 15.2%[9.22 µM] and Lamin A splicing 1.3%.
O=C(Oc1cccc2cccnc12)c1ccccc1 was read as HTT cytoprotect -47.1%, Epigenetic derep inconclusive, HTT aggregate -20.1% and Lamin A splicing inconclusive.
Screening C[C@@H]1CCC/C=C\[C@H]2C[C@H](O)C[C@@H]2[C@H](O)/C=C\C(=O)O1 returned HTT cytoprotect -62.0%.
Screening COC(=O)C[C@](O)(CCCC(C)(C)O)C(=O)O[C@@H]1C(OC)=C[C@]23CCCN2CCc2cc4c(cc2[C@H]13)OCO4 returned HTT cytoprotect -81.9%, Epigenetic derep -2.6% and HTT aggregate 0.159µM*.
Screening CC(C)[C@@]1(NC(=O)[C@@H]2C=C3c4cccc5[nH]cc(c45)C[C@@H]3N(C)C2)O[C@]2(O)[C@H]3CCCN3C(=O)[C@H](Cc3ccccc3)N2C1=O returned HTT cytoprotect -5.8%[1.9 µM].
